# According to PubChem BioAssay (NCATS):
# Results filed as inconclusive are left out. Active and inactive are the calls of the source. Unless noted, calls follow the shape of the dose curve; as a rule, active = well fitted curve in the direction sought with a large enough effect; inconclusive = small, poorly fitted or top-dose-only effect, or another doubt; inactive = no such curve, though single readings can be large; an effect the other way counts as inactive or inconclusive.
# Legend:
# [1] = biological target: Cytochrome P450 3A4 (Homo sapiens) (UniProt P08684); test: qHTS Assay for Inhibitors and Substrates of Cytochrome P450 3A4 (AID 884); also: nearly all actives have a fitted effect of over 50% in size; also: potency is read from the fitted curve at half-maximal effect; as to activity change, negative = inhibition: % is scaled to controls: 0 for no effect and ±100 for the full control effect
# Outline: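 Luminescent readout of luciferin produced by CYP3A4 (20 nM) dealkylation of Luciferin-PPXE, 25 uM (its KM). NADPH-driven reaction ran 60 min at RT after 10 min compound preincubation; data scaled to 57 uM ketoconazole as 100% inhibition.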
# [2] = qHTS Assay for Lipid Storage Modulators (AID 1519; calls by dose curve; also: potency is read from the fitted curve at half-maximal effect; as to activity change, negative = inhibition: % is scaled to controls: 0 for no effect and ±100 for the full control effect); details: Drosophila S3 cells, BODIPY lipid droplet/cell ratio, laser cytometry, cells loaded with oleic acid; for activity change, negative = inhibition: at 57.5 µM (top of the series)
# Outline: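 Cells seeded at 5,000 per well were treated with compounds over a concentration series and loaded with oleic acid (400 uM, as added). Lipid droplet fluorescence (488 nm excitation, 500-530 nm channel) was read by laser-scanning cytometry and normalized to 20 uM Triacsin C.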
# [3] = biological target: DNA dC->dU-editing enzyme APOBEC-3G (Homo sapiens) (UniProt Q9HC16); test: qHTS for inhibitors of Vif-A3G interactions: Validation (AID 588379); also: 0% is about no effect
# Outline: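 Yellow fluorescence (Ex 488, Em 500-530) of Vif-coexpressing HeLa A3G-eYFP cells, scanned by Acumen cytometer, reports blocked A3G degradation. Cells plated at 700/well overnight at 37 deg C before compound addition, then a further overnight compound incubation at 37 deg C.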
# [4] = biological target: Cytochrome P450 3A4 (Homo sapiens) (UniProt P08684); test: qHTS Assay for Activators of Cytochrome P450 3A4 (AID 885); also: nearly all actives have a fitted effect of over 65% in size
# Outline: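 Human CYP3A4 dealkylates Luciferin-PPXE to luciferin, which luciferase detection converts to light. Substrate was at its KM (25uM), buffer 200mM KPO4, reaction 60 min at RT.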
# [5] = Confirmation and Secondary Assay for Modulators of Hemoglobin Beta Chain Splicing at IVS2 654 locus (AID 910);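 also: HeLa cells stably carrying EGFP split by mutant beta-globin IVS2-654 intron; per-well total GFP intensity by laser scanning cytometry after 2-day treatment; % of control where 0% means no effect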
# Outline: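 Readout: per-well total peak green fluorescence (488 nm ex, 500–520 nm em) from objects 5–250 µm, reflecting correct splicing of an EGFP-654 reporter. Compounds were applied for 2 days at 37 °C to overnight-plated HeLa EGFP-654 cells; controls were DMSO and 500 nM IVS2-654 PNA.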
# [6] = Confirmation and Secondary Assay for Modulators of Hemoglobin Beta Chain Splicing at IVS2 705 locus (AID 930);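 also: HeLa cells stably expressing the EGFP-705 splicing reporter; GFP fluorescence per well restored by corrected splicing of the IVS2-705 intron in EGFP; % of control where 0% means no effect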
# Outline: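 Splice-correction reporter: EGFP cDNA split by beta-globin intron 2 bearing the 705 mutation, stably in HeLa. Compound incubation 2 days, 37C; fluorescent objects 5-250 µm summed per well.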
# [7] = biological target: Mitogen-activated protein kinase 10 (Mus musculus) (UniProt Q61831); test: JNK3 AlphaScreen Assay (AID 530; active = well fitted curve in either direction with a large enough effect, not every such curve was filed as active;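 also: kinase came from lysate of stimulated human HepG2 cells; signal reports phosphorylation of biotinylated GST-cJun 1-79 at Ser73 with 10 µM ATP; % is scaled to controls: 0 for no effect and ±100 for the full control effect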)
# Outline: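 qHTS titrations with 15 min compound pre-incubation before adding ATP (10 uM final). Read-out: AlphaScreen of Ser73-phosphorylated biotin-GST-cJun using HepG2 lysate JNK3 activated by IL-1β and TNFα.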
# [8] = biological target: Cytochrome P450 2C9 (Homo sapiens) (UniProt P11712); test: qHTS Assay for Inhibitors and Substrates of Cytochrome P450 2C9 (AID 883); also: % is scaled to controls: 0 for no effect and ±100 for the full control effect; nearly all actives have a fitted effect of over 60% in size
# Outline: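 Inhibition of CYP2C9 is scored as loss of luminescence, with 57uM sulphaphenazole defining 100% inhibition. Substrate Luciferin-H is used at 100uM, equal to its KM; enzyme at 10nM in 25mM KPO4, 60 min at 37C with NADPH regeneration.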
# [9] = measured here: cell count channel max response
# [10] = measured here: lipid channel max response
# Sequence of Cytochrome P450 3A4 (Homo sapiens) (P08684 whole entry, looked up): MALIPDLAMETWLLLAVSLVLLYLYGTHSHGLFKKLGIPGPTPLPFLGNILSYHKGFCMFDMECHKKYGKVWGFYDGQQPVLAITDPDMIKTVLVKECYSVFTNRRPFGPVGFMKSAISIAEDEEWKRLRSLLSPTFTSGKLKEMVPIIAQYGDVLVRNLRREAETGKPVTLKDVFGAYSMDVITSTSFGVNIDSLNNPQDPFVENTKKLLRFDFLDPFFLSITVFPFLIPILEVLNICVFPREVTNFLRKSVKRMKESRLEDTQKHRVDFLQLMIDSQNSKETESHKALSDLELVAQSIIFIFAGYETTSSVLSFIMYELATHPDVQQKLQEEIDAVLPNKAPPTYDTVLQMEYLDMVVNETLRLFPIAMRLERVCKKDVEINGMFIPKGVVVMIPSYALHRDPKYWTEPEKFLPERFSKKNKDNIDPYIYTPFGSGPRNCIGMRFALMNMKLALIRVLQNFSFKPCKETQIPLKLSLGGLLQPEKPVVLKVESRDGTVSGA
# Sequence of DNA dC->dU-editing enzyme APOBEC-3G (Homo sapiens) (Q9HC16 whole entry, looked up): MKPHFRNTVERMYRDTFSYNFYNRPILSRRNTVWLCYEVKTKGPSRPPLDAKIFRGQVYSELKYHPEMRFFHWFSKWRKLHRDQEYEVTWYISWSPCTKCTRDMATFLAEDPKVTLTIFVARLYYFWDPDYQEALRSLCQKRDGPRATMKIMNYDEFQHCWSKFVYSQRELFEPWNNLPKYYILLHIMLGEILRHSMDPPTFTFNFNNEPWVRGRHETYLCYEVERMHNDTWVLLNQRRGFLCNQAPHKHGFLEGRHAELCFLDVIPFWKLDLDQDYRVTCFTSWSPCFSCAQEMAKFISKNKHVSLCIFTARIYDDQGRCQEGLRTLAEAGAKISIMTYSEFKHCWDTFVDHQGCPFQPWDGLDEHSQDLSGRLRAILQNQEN
# Sequence of Cytochrome P450 2C9 (Homo sapiens) (P11712 whole entry, looked up): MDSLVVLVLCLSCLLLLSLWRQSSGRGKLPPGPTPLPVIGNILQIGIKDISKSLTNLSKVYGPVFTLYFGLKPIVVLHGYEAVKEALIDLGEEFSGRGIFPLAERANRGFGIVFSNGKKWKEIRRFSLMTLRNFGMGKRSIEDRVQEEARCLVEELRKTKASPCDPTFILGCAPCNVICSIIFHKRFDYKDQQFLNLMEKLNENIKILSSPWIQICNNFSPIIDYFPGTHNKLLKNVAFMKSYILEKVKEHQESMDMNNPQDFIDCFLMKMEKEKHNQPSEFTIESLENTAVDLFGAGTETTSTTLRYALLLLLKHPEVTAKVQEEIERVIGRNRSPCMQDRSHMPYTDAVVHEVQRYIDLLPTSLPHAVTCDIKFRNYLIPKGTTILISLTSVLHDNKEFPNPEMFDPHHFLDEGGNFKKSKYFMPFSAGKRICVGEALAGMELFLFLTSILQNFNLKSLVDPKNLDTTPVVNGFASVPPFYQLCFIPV
SMILES,Potency [1],"activity change, negative = inhibition [2]","max response [2, 9] [%]","max response [2, 10] [%]",outcome [3],Potency [4],Potency [5],Potency [6],Potency [2],Potency [7],Potency [8]
O=c1c2ccccc2oc2cc(O)c(C3COCC(CO)C(O)C(O)C3O)c(O)c12 (stereo not given),inactive,16.5% (inactive),22.8,36.9,inactive,,,,,,
COc1ccc2c(c1)OC/C(=C\c1ccc(OC)c(O)c1)C2=O,10 µM (active),-9.54% (inactive),2.46,-8.22,,inactive,inactive,inactive,,,
COC(=O)CC1C(C)(C)C(OC(C)=O)C2[C@H](OC(C)=O)[C@]34O[C@]2(O)[C@]1(C)C3CC[C@]1(C)C4=CC(=O)OC1c1ccoc1 (stereo not given in full),2 µM (active),,-16.6,-68.9,,inactive,inactive,inactive,15.8 µM (active),,
O=C(/C=C/c1ccc(O)cc1)c1ccccc1O,1.58 µM (active),-18.4% (inactive),5.42,-11.8,,inactive,inactive,inactive,,,
COc1c2ccoc2nc2c(OC)c(OCC(O)C(C)(C)O)ccc12 (stereo not given),,9.6% (inactive),16.9,29.2,inactive,,inactive,inactive,,,
COc1ccc2c(c1)OC1(O)COc3cc(OC)c(OC)cc3C1=C2 (stereo not given),7.94 µM (active),0.865% (inactive),-18.4,-15.5,,inactive,inactive,inactive,,,
COC(=O)C(O)C1C(C)(C)C(OC(C)=O)C2CC3=C4CC(=O)OC(c5ccoc5)[C@]4(C)CCC3[C@@]1(C)C2=O (stereo not given in full),10 µM (active),0.311% (inactive),4.91,8.34,,inactive,inactive,inactive,,,
CC(C)C1=CC2=CC[C@@H]3[C@@](C)(C(=O)O)CCC[C@]3(C)C2CC1 (stereo not given in full),inactive,0.573% (inactive),-0.0856,-0.672,inactive,,,,,,
O=C(O)CCCC[C@@H]1SC[C@H]2NC(=O)N[C@@H]12,inactive,6.17% (inactive),12.9,23.3,inactive,,,,,,
CN1[C@H](CC(=O)c2ccccc2)CCC[C@H]1C[C@@H](O)c1ccccc1,inactive,-2.41% (inactive),-11.7,-13.6,inactive,,,,,inactive,inactive
c1ccc2c(c1)CN1CCCC1=N2,inactive,5.8% (inactive),4.77,11.2,,inactive,inactive,inactive,,,
